Experimental findings from PubChem BioAssay AID720504 (National Center for Advancing Translational Sciences (NCATS), 2013) are described below.

About 10,000 (2.8%) of roughly 360,000 compounds were called active. Another 4% or so got no clear call; they are omitted. Calls come from the whole dose curve; as a rule, active = well fitted inhibition curve with a large enough effect; inconclusive = small, poorly fitted or top-dose-only effect; inactive = flat fitted curve, though single readings scatter. What follows is part of a selection rich in actives, with near analogues and random picks from the rest.
% is set by controls: 0 for no effect and ±100 for the full control effect; potency is the fitted concentration of half-maximal effect.

This test deals with Serine/threonine-protein kinase PLK1 (Homo sapiens) (UniProt P53350). In words: qHTS for Inhibitors of PLK1-PDB (polo-like kinase 1 - polo-box domain): Primary Screen. For max response, negative = inhibition: series mostly up to about 57 µM. Note: nearly all actives have a fitted effect of over 65% in size. To be noted: Plk1 PBD binding of FITC phosphopeptide, fluorescence polarization. For orientation: Quantitative high-throughput screening tests each substance at several concentrations.
Chain of Serine/threonine-protein kinase PLK1 (Homo sapiens) (P53350 whole entry, looked up, the tested form may be a part): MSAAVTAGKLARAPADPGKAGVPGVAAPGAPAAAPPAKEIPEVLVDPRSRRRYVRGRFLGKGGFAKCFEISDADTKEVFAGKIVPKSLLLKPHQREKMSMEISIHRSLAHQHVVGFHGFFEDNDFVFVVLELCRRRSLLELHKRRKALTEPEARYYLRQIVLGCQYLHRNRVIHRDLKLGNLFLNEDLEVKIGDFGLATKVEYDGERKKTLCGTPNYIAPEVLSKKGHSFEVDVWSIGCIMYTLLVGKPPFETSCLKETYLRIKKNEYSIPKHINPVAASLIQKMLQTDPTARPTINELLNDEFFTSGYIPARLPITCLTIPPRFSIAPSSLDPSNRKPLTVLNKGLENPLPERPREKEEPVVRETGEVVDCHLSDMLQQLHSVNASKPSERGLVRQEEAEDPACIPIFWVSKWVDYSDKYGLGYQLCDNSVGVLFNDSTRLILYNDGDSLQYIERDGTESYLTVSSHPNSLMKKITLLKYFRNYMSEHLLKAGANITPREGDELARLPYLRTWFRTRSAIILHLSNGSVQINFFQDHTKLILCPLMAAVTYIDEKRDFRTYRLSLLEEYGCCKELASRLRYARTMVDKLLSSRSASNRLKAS
Take `CCn1c(CSc2ncccn2)nnc1SCC(=O)N1c2ccccc2CC1C` (stereo not given): the max response, negative = inhibition was -13% (inactive). Same read-out and setting: as for `COc1ccc(NC(=O)N(C)C[C@H]2Oc3ncc(C#C[C@@H](C)O)cc3C(=O)N([C@H](C)CO)C[C@H]2C)cc1`, the figure is -0.325% (inactive). `COc1cccc(C(NC(C)=O)c2nc(-c3cnc4ccccc4c3)cs2)c1` (stereo not given): the max response, negative = inhibition is -4.39% (inactive). In the case of `O=C(CC1SC(=Nc2ccccc2)N(Cc2ccccn2)C1=O)Nc1cccc(Cl)c1` (stereo not given), the Potency was 29.9 µM (active). With `CC(=O)c1cccc(-c2cnc3c(NC=O)cc(-c4cccc(C(=O)N(C)C)c4)cn23)c1`, the max response, negative = inhibition is -7.52% (inactive).

`CCn1c(SCC(=O)Nc2nc(C)cs2)nnc1C(C)NC(=O)c1ccccc1` (stereo not given): the Potency is 29.9 µM (active).

In the case of `COc1ccc(CCNC(=O)Nc2ccc3c(c2)c(=O)n(C)n3C)cc1OC`, the max response, negative = inhibition was -18.9% (inactive). Same read-out and setting: as for `O=C1OCCOC2CCCc3oc(-c4ccccc4)c1c32` (stereo not given), the figure is -1.47% (inactive); as for `Cc1ccc(S(=O)(=O)N2C[C@]3(O)C[C@@H]4C(=O)N(c5ccccc5)C(=O)[C@@H]4C[C@]3(OC(=O)NC3CC3)C2)cc1`, -20.4% (inactive); as for `COc1ccc(OC)c(NC(=O)c2cc(-c3cc(F)ccc3OCC3CCCO3)n[nH]2)c1` (stereo not given), 1.76% (inactive). On the same count and under the same terms, as for `O=C(COC(=O)/C=C/c1ccc(Cl)cc1)NC1CCS(=O)(=O)C1` (stereo not given), the figure is 3.25% (inactive). As for `CCN(CC)C(=O)C1=C(C)N(Cc2ccc(F)cc2)C(=O)C(CC(=O)NCc2cccc3ccccc23)C1` (stereo not given), the max response, negative = inhibition was -13.9% (inactive). As to `C=CCC[C@H](CCCCC)OC(=O)/C=C/[C@H](O)[C@@H](O)C[C@@H](O)CC=C`, the max response, negative = inhibition was -13.7% (inactive). Still for that read-out and setting: as for `COCCNc1ncnc2c1ncn2[C@H]1CN(CCN2CCOCC2)C[C@@H](CO)O1`, the figure is -5.67% (inactive); as for `COc1ccc(CNC(=O)C2CCN(S(=O)(=O)N3CCOCC3)CC2)cc1`, 3.12% (inactive); as for `Cc1c(C)c2ccc(OCC(=O)N3CCN(c4cccc(Cl)c4)CC3)cc2oc1=O`, -4.22% (inactive). As for `CC(C)(C)NC(=O)NC(=O)COC(=O)C1c2ccccc2Oc2ccccc21`, the max response, negative = inhibition was -13.1% (inactive). As to `COc1ccc(NC(=O)C2(C)Cc3c(-c4ccc(C(N)=O)cc4)ccnc3O2)cc1` (stereo not given), the max response, negative = inhibition was -13.3% (inactive). Turning to `Cc1ccc(S(=O)(=O)N2C[C@H]3C(=O)C[C@@H](c4cccc5ccccc45)N(S(=O)(=O)c4ccc(C)cc4)[C@H]3C[C@H]2c2ccc(Cl)cc2)cc1`, the max response, negative = inhibition is -18.3% (inactive). Same read-out and setting: the result for `O=C(NCc1cccnc1)c1cc(C2CCCN(C(=O)C3CCCCC3)C2)on1` (stereo not given) reads 0.902% (inactive); that for `Cc1ccc2cccc([N+](=O)[O-])c2n1`, 2.99% (inactive).

For `CCOC(=O)C1(CCOC)CCN(Cc2cc3ccccc3s2)CC1`, the Potency was 10.6 µM (active). Regarding `CN1OC[C@@H]2CN(C(=O)c3cccc4ccccc34)[C@H](c3ccc(N4CCCCC4)cc3)C[C@@H]21`, the max response, negative = inhibition is -3.91% (inactive).

For `C=CCOc1ccc(/C=C2/C(=O)ON=C2C)cc1OCC`, the Potency was 1.89 µM (active). As to `Cc1cccc(CNC(=O)c2sc(=O)n(Cc3ccccc3C)c2C)c1`, the max response, negative = inhibition was -6.16% (inactive).

As for `O=C(NCc1cccnc1)Nc1ccccc1F`, the max response, negative = inhibition is -0.233% (inactive). With `CCCCc1ccc(S(=O)(=O)NC(=O)C2(C)CCN2C(=O)c2ccccc2)cc1` (stereo not given), the max response, negative = inhibition was -13.3% (inactive).

For the compound `CC(=O)Nc1cccc(-c2ccnc3c2CC(C)(C(=O)NCc2ccco2)O3)c1` (stereo not given), the max response, negative = inhibition was -8.18% (inactive). The same measure, in the same setting: as for `CCOC(=O)[C@]12CCC=C1N(Cc1ccccc1)C(=O)[C@H](CC(=O)N1CCCC1)C2`, the figure is -1.56% (inactive). As for `CCC(C)Sc1nc2c(c(=O)[nH]c(=O)n2C)n1CC(O)COc1cccc2ccccc12` (stereo not given), the Potency is 18.9 µM (active). Take `CCOc1cc(C(=O)OCC(=O)Nc2cccc(C)c2)ccc1OCC(=O)N1CCOCC1`: the max response, negative = inhibition is -7.2% (inactive). Same read-out and setting: the result for `COc1ccc([C@H]2CC(=O)C=C(c3ccc(C)cc3)C2)cc1` reads -18.7% (inactive). On to `Cc1nc([N+](=O)[O-])nn1C12CC3CC(CC(Br)(C3)C1)C2`, for which the Potency was 4.74 µM (active).

In the case of `Cc1ccc(Cl)c(OCC(=O)N(C)CC(=O)Nc2ccc(N3CCOCC3)cc2)c1`, the max response, negative = inhibition was -2.7% (inactive).

Turning to `CN(C)C(=O)N=NC(=O)N(C)C`, the Potency was 1.89 µM (active). As for `Cc1ccc(Cn2cc(CN3CC(N4CCN(C)CC4)CS3(=O)=O)nn2)cc1` (stereo not given), the max response, negative = inhibition was -1.82% (inactive). Same read-out and setting: as for `CC1(C(=O)NCc2ccc3c(c2)OCO3)CCN1C(=O)Cc1cccc2ccccc12` (stereo not given), the figure is -5.76% (inactive). On the same count and under the same terms, as for `COc1ccc(C(C(=O)NCc2ccccc2)n2c(=O)c(-c3ccccc3)nc3ccccc32)cc1` (stereo not given), the figure is -13.5% (inactive). `Cc1onc(-c2ccccc2)c1-c1nnc(COC(=O)c2ccc(N(C)C)cc2)o1`: the max response, negative = inhibition was 5.92% (inactive). The same measure, in the same setting: the result for `O=C(NCC(F)(F)F)c1ccc(S(=O)(=O)NCCc2ccc3c(c2)OCCO3)cc1` reads -0.767% (inactive); that for `CC(=O)Nc1ccc(C=CC(=O)c2ccc([N+](=O)[O-])cc2)cc1`, -8.08% (inactive); that for `COc1ccccc1Cc1c(-c2ccc(Cl)cc2)nc2c3ccccc3ccn12`, -5.7% (inactive).

As to `COc1ccccc1CC1(C)C(=O)Nc2ccc(OC(F)(F)F)cc21` (stereo not given), the max response, negative = inhibition was -13.6% (inactive). On the same count and under the same terms, the result for `COc1ccc(NC(=O)COC(=O)C2COc3ccccc3O2)cc1` (stereo not given) reads -3.22% (inactive); that for `O=C(Nc1ccc(F)cc1)Nc1nnc([C@H]2C[C@H](O)[C@@H](CO)O2)s1`, 3.58% (inactive). As for `O=C(CSc1nnnn1C1CCCC1)N1CCCCC1`, the max response, negative = inhibition is -1.23% (inactive). Turning to `CCc1ccccc1NC(=O)CSc1nnc([C@@H](NC(=O)OC(C)(C)C)C(C)CC)o1` (stereo not given in full), the max response, negative = inhibition was -15.7% (inactive). Still for that read-out and setting: the result for `COc1cccc(-n2c(=S)sc3c(=O)n(-c4ccccc4C)c(SCC(=O)O)nc32)c1` reads -8.81% (inactive); that for `O=C(NCCC1=CCCCC1)c1ccc(-n2cncn2)cc1`, 7.38% (inactive). Turning to `CCCCCCC(O)(CCN1CCCCC1)c1ccccc1` (stereo not given), the Potency was 29.9 µM (active). Regarding `O=C1NC(O)CCN1C1CC(O)C(CO)O1` (stereo not given), the max response, negative = inhibition was -1.57% (inactive). On to `COc1ccc(CNC(=O)COC(=O)C2=Cc3ccccc3OC2)cc1`, for which the Potency was 13.4 µM (active).

For the compound `CC(=O)N1c2ccccc2N(Cc2ccc([N+](=O)[O-])cc2)C(=O)C1(C)C`, the Potency is 29.9 µM (active). Regarding `O=C(Nc1nccs1)C1CCCN1S(=O)(=O)c1cccc2cccnc12` (stereo not given), the Potency is 26.7 µM (active).

As for `COCOCCn1cc(CN2CCS(=O)(=O)N(Cc3ccc(-c4cccc(N(C)C)c4)cc3)C(CC(C)C)C2=O)nn1` (stereo not given), the max response, negative = inhibition is -14.2% (inactive).
